Data taken from PubChem BioAssay AID540267 (National Center for Advancing Translational Sciences (NCATS), 2011).
The whole screen tested about 340,000 compounds, of which about 530 (0.16%) were called active. About 2% were inconclusive and are not listed. The full list was thinned out, with actives kept by preference. Unmarked numbers belong to inactive results. Cut-off read from the data, not from the text of the source: active = activity change below about -80%; inconclusive = between about -30% and that limit; inactive = weaker than that.

assay: Small Molecules that selectively kill Giardia lamblia: qHTS; conditions: Giardia lamblia trophozoite viability; at 7.66 µM; stronger effect = lower value;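 note: parasites exposed to compound for two days anaerobically before the ATP read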
Summary of the method: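 Luminescence from cellular ATP indicates surviving trophozoites (100 cells/well) following 48 hrs anaerobic compound treatment at 37 deg C; signal develops 15-30 min at room temperature.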
% is set by controls: 0 for no effect and ±100 for the full control effect.

In order of rising activity change:
1. O=C(NCCCN1CCOCC1)c1cn(-c2ccccc2)nc1-c1ccc(F)cc1  -14.8%
2. O=C(NCC1CC1)C1(C(F)(F)F)C/C(=C\CCO)CCCO1 (configuration not stated)  -14.8%
3. COC(=O)C(CC(C)C)NS(=O)(=O)c1cc(Br)ccc1Br (configuration not stated)  -10.7%
4. O=C(c1ccc2nc(N3CCOCC3)sc2c1)N1CCN(c2ccc(Cl)cc2)CC1  -10.4%
5. COc1ccc(Cn2c(=O)[nH]c3cc(C(=O)N4CCN(C(=O)c5ccco5)CC4)ccc3c2=O)cc1  -2.35%
6. Cc1ccc(Nc2c(-c3ccc(C)s3)nc3ccccn23)cc1  1.31%
7. COc1ccc2nc(N3C(=O)C(O)=C(C(=O)c4ccco4)C3c3ccco3)sc2c1 (configuration not stated)  1.49%
8. Cc1ccc(-c2nn(-c3ccccc3)cc2C(=O)NC2CCC(O)CC2)cc1 (configuration not stated)  4.06%
9. COc1ccc(S(=O)(=O)N2CCN(c3ccc(F)cc3)CC2)cc1-c1noc(C)n1  5.27%
10. Cc1noc(NS(=O)(=O)c2ccc(NC(=O)c3oc4ccc(F)cc4c3C)cc2)c1C  6.55%
11. Cc1nc(-c2ccccc2)cn2c1nc1ccccc12  7.53%
12. Cc1noc(C)c1NC(=O)Nc1cccc2c1O[C@H](CN(C)C(=O)Nc1ccccc1)[C@@H](C)CN([C@H](C)CO)C2=O  8.07%
13. COC(=O)c1ccc(OCC(O)CN(CCO)CC(O)Cn2ccc3ccccc32)cc1 (configuration not stated)  8.7%
14. Cc1ccc(S(=O)(=O)N2CCN(c3nc(-n4cnc5ccccc54)nc4ccccc34)CC2)cc1  11.1%
15. CCCCNC(=O)Cn1c(SCc2cccc(Cl)c2)nc2ccncc21  12.3%
16. CC(C)=CCN1CCN(CCCc2ccccc2)CC1CCO (configuration not stated)  23.8%
17. Cc1ccc(-c2nc(=N)sn2Cc2ccccc2)cc1  24.2%
18. O=S(=O)(c1cccc(C(F)(F)F)c1)N1CCN(c2nc(-c3cccs3)nc3ccccc23)CC1  27.4%
19. Cc1noc(C)c1NC(=O)Nc1ccc2c(c1)C(=O)N([C@H](C)CO)C[C@H](C)[C@@H](CN(C)C(=O)Nc1ccc(C(F)(F)F)cc1)O2  41.7%

With O=C(N/N=C/c1ccc([N+](=O)[O-])o1)c1cn(-c2ccccc2)nc1-c1ccc(F)cc1 the activity change was -93% (active).
With C[C@H](CO)N1C[C@H](C)[C@H](CN(C)C(=O)Nc2ccc(C(F)(F)F)cc2)Oc2c(NC(=O)c3ccncc3)cccc2C1=O the activity change was -89.7% (active).
For COc1ccc2nc(N3CCN(C(=O)c4ccc([N+](=O)[O-])o4)CC3)sc2c1, the activity change was -98.8% (active).
